# Structures can show the parent of a compound that is named as a salt.
# Test system: Danio rerio larvae (5 dpf)
# Test: optomotor response to fast red moving lines, difference vs DMSO (percentage points (treated minus DMSO)); higher = more of the behaviour than the DMSO vehicle control
# Details: 10 µM; exposure time: 3 h pre-incubation + 3 h imaging
# Description: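 5-dpf wild-type zebrafish larvae were imaged in 96-well plates. They were treated with 190 Tocris FDA-approved drugs at 10 µM (1 µl/ml DMSO) for 3 h before and 3 h during imaging at 28.5 °C, 48 larvae per drug. Automated image analysis gave % time moving and optomotor responses. Values are drug group mean minus DMSO vehicle mean (n=844), in percentage points, for 10 behaviours.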
row,Compound,optomotor response
1,CCCC1O[C@@H]2C[C@H]3[C@@H]4CCC5=CC(=O)C=C[C@]5(C)[C@H]4[C@@H](O)C[C@]3(C)[C@]2(C(=O)CO)O1 (stereo not given in full) [Budesonide],0.572
2,N[C@@H]1[C@H]2CN(c3nc4c(cc3F)c(=O)c(C(=O)O)cn4-c3ccc(F)cc3F)C[C@@H]12 [Trovafloxacin mesylate],-4.84
3,CN(C)CCc1c[nH]c2ccc(Cn3cncn3)cc12 [Rizatriptan benzoate],5
4,CCCc1nc2c(C)cc(-c3nc4ccccc4n3C)cc2n1Cc1ccc(-c2ccccc2C(=O)O)cc1 [Telmisartan],7.51
5,CO[C@H]1/C=C/O[C@@]2(C)Oc3c(C)c(O)c4c(O)c(c5c(nc6cc(C)ccn65)c4c3C2=O)NC(=O)/C(C)=C\C=C\[C@H](C)[C@H](O)[C@@H](C)[C@@H](O)[C@@H](C)[C@H](OC(C)=O)[C@@H]1C [Rifaximin],-3.87
6,Clc1ccc(COC(Cn2ccnc2)c2ccc(Cl)cc2Cl)c(Cl)c1 (stereo not given) [Miconazole nitrate],-18.6
7,Clc1ccccc1C(c1ccccc1)(c1ccccc1)n1ccnc1 [Clotrimazole],17.9
8,CN(CCOc1ccc(CC2SC(=O)NC2=O)cc1)c1ccccn1 (stereo not given) [Rosiglitazone],-14.3
9,OC(c1cc(C(F)(F)F)nc2c(C(F)(F)F)cccc12)C1CCCCN1 (stereo not given) [Mefloquine hydrochloride],-3.95
10,Nc1cc(N2CCCCC2)nc(N)[n+]1[O-] [Minoxidil],2.09
11,Cc1nc(-c2ccc(OCC(C)C)c(C#N)c2)sc1C(=O)O [Febuxostat],8.02
12,C[C@@H](O[C@H]1OCCN(Cc2n[nH]c(=O)[nH]2)[C@H]1c1ccc(F)cc1)c1cc(C(F)(F)F)cc(C(F)(F)F)c1 [Aprepitant],7.32
13,O=C(O)CCCc1ccccc1 [Sodium 4-Phenylbutyrate],-11
14,CC(=O)NC[C@H]1CN(c2ccc(N3CCOCC3)c(F)c2)C(=O)O1 [Linezolid],5.73
15,CCCCCCCCc1ccc(CCC(N)(CO)CO)cc1,10.4
16,CN(C)C(=N)NC(=N)N [Metformin hydrochloride],10.2
17,COc1c(C)c2c(c(O)c1C/C=C(\C)CCC(=O)OCCN1CCOCC1)C(=O)OC2 [Mycophenolate mofetil],2.27
18,O=C1CCc2ccc(OCCCCN3CCN(c4cccc(Cl)c4Cl)CC3)cc2N1 [Aripiprazole],7.59
19,CC(C)C(=O)Nc1ccc([N+](=O)[O-])c(C(F)(F)F)c1 [Flutamide],-21.1
20,CC(C)(C(=O)O)c1ccc(C(O)CCCN2CCC(C(O)(c3ccccc3)c3ccccc3)CC2)cc1 (stereo not given) [Fexofenadine hydrochloride],-0.251

row,Compound,optomotor response
1,Cc1cn([C@H]2C=C[C@@H](CO)O2)c(=O)[nH]c1=O [Stavudine],-8.38
2,CC(C)(C#N)c1cc(Cn2cncn2)cc(C(C)(C)C#N)c1 [Anastrozole],-1.59
3,CC[C@H](C)C(=O)O[C@H]1C[C@@H](C)C=C2C=C[C@H](C)[C@H](CC[C@@H]3C[C@@H](O)CC(=O)O3)[C@H]21 [Lovastatin],-4.95
4,Nc1nc(F)nc2c1ncn2[C@@H]1O[C@H](CO)[C@@H](O)[C@@H]1O [Fludarabine],-4.77
5,COc1ccc(-c2ccc3cc(C(=O)O)ccc3c2)cc1C12CC3CC(CC(C3)C1)C2 [Adapalene],-11.7
6,CC(C)c1nc(CN(C)C(=O)N[C@H](C(=O)N[C@@H](Cc2ccccc2)C[C@H](O)[C@H](Cc2ccccc2)NC(=O)OCc2cncs2)C(C)C)cs1 [Ritonavir],-9.38
7,C[C@H]1C[C@@H]2[C@H]([C@@H](O)C[C@@]3(C)[C@H]2CC[C@]3(O)C(=O)CO)[C@@]2(C)C=CC(=O)C=C12 [Methylprednisolone],-4.16
8,Nc1nc(NC2CC2)c2ncn([C@H]3C=C[C@@H](CO)C3)c2n1 [Abacavir hemisulfate],-1.18
9,O=C1CCc2cc(OCCCCc3nnnn3C3CCCCC3)ccc2N1 [Cilostazol],-1.51
10,CCC(=O)O[C@]1(C(=O)SCF)[C@H](C)C[C@H]2[C@@H]3C[C@H](F)C4=CC(=O)C=C[C@]4(C)[C@@]3(F)[C@@H](O)C[C@@]21C [Fluticasone propionate],-7.85
11,COc1ccc([C@@H]2Sc3ccccc3N(CCN(C)C)C(=O)[C@@H]2OC(C)=O)cc1 [Diltiazem hydrochloride],-0.971
12,Cc1ccsc1C(=CCCN1CCC[C@@H](C(=O)O)C1)c1sccc1C [Tiagabine hydrochloride],21.7
13,CCc1nc(N)nc(N)c1-c1ccc(Cl)cc1 [Pyrimethamine],9.74
14,Cc1ccccc1C(=O)Nc1ccc(C(=O)N2CCCC(O)c3cc(Cl)ccc32)c(C)c1 (stereo not given) [Tolvaptan],2.23
15,Nc1ccn([C@@H]2O[C@H](CO)[C@@H](O)C2(F)F)c(=O)n1 [Gemcitabine hydrochloride],5.64
16,CNC(=O)c1cc(Oc2ccc(NC(=O)Nc3ccc(Cl)c(C(F)(F)F)c3)cc2)ccn1 [Sorafenib],-21.1
17,Cc1cccc(C)c1OCC(C)N (stereo not given) [Mexiletine hydrochloride],0.599
18,COC(c1ccccc1)(c1ccccc1)[C@H](Oc1nc(C)cc(C)n1)C(=O)O [Ambrisentan],-12.3
19,N#Cc1ccc(C(c2ccc(C#N)cc2)n2cncn2)cc1 [Letrozole],4.75
20,CCOc1nc2cccc(C(=O)O)c2n1Cc1ccc(-c2ccccc2-c2noc(=O)[nH]2)cc1 [Azilsartan],-3.36

# Source: the supplement of paper PMC9023506
